Results taken from PubChem BioAssay AID1903 (Southern Research Specialized Biocontainment Screening …, 2009).
Screen size: about 310,000 compounds; about 1,200 (0.39%) were called active. How the calls were made is not given here. Not all results are given here. Potency and affinity values are given separately.

Target: Large T antigen (Simian virus 40) (UniProt P03070)
Test: TAg ATPase/helicase activity blockers – biochemical (AID 1903)
Conditions: SV40 large T antigen ATPase/helicase inhibition assay; at 20 µM; stronger effect = higher value

Large T antigen (Simian virus 40), sequence (P03070 whole entry, looked up): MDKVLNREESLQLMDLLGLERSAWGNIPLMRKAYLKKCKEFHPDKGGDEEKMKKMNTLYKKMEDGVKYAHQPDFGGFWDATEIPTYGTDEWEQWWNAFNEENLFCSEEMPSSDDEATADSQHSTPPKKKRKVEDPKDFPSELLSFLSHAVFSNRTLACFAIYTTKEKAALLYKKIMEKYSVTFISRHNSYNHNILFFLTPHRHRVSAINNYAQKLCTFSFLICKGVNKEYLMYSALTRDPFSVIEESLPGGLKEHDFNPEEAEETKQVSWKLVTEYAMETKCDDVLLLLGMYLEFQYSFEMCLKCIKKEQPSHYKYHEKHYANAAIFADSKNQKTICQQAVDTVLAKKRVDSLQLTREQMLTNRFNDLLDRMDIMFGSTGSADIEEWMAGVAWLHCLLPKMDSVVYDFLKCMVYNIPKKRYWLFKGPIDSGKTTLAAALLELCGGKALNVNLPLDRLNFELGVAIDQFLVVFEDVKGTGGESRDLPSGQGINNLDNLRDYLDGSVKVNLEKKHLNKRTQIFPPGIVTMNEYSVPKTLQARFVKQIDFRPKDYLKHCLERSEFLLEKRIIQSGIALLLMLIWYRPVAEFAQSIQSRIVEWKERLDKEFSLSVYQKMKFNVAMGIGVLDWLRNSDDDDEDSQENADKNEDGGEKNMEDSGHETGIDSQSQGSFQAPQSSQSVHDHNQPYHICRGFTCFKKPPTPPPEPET

inhibition, inactive:
COc1ccccc1NC(=S)N1CCN(c2cccc(C)c2C)CC1 -4.85%, COc1ccccc1NS(=O)(=O)c1ccc(O)cc1 7.04%, O=C(O)CN1C(=O)S/C(=C\c2cccnc2)C1=O 16.2%, O=C(CCc1nnc(-c2ccsc2)o1)NCc1ccccc1OC(F)(F)F 3.5%, CN(C)S(=O)(=O)c1ccc(NC(=O)c2ccccn2)cc1 -5.42%, O=C(NCc1ccco1)C1CC(=O)N(c2ccc(F)cc2)C1 (configuration not stated) 9.04%, O=C(NCc1ccco1)C1CC(=O)N(c2ccc(Cl)cc2)C1 (configuration not stated) -4.21%, [O-][n+]1ccccc1/C=C/c1ccccc1 7.12%, [O-][n+]1ccccc1SCc1ccccc1 10.4%, COc1ccc(NC(=O)C2CCN(S(=O)(=O)c3cccc4nonc34)CC2)c(OC)c1 10.9%, CC1CCN(CCCCOc2ccc([N+](=O)[O-])cc2)CC1 20.7%, O=C(CN1CCCN(Cc2ccc(F)cc2)S1(=O)=O)NC1CCCC1 1.85%, O=C(Nc1ccc(Cl)cc1)NC1CCCCC1 0.423%, Cc1ccc(NC(=O)NC2CCCCCCC2)cc1 3.82%, O=C(c1ccc2c(c1)OCO2)N1CCC2(CC1)Oc1ccc(Cl)cc1C(=O)C21CC(c2cccnc2)=NO1 (configuration not stated) 6.56%, O=C(CCn1c(=O)oc2cc(Cl)ccc21)Nc1ccc(N2CCOCC2)cc1 12.7%, O=C(CCn1c(=O)oc2ccccc21)Nc1cccc(Cl)c1 6.5%, CCCCN(C(=O)c1ccc(S(=O)(=O)N2CCCC2)cc1)C1CCS(=O)(=O)C1 (configuration not stated) 2.38%, O=C(COc1ccc(Br)cc1)NNC(=S)NCc1ccccc1 15%, O=S1c2ccccc2Nc2ccccc21 8.27%, COC(=O)/C(C#N)=C1/C=Cc2ccccc2N1 9.95%, OC[C@H]1OC(O)[C@@H](O)[C@@H](O)[C@@H]1O (some centres not stated) 12.2%, O=C(Cn1nc(C(=O)O)c2ccccc2c1=O)NC12CC3CC(CC(C3)C1)C2 3.68%, O=C(CSc1ccccc1C(=O)O)NC12CC3CC(CC(C3)C1)C2 7.17%, N#Cc1ccsc1NC(=O)CN1CCN(S(=O)(=O)c2ccc3ccccc3c2)CC1 -5.22%, O=C(CCc1c[nH]c2ccccc12)NC(Cc1c[nH]c2ccccc12)C(=O)O (configuration not stated) 11.4%, CNC(=O)c1ccccc1Sc1ccccc1CO 10.3%, NNC(=O)c1ccccc1CO 3.38%, O=[N+]([O-])c1cccc(/C=N/N2CCN(c3ccccn3)CC2)c1 15.9%, COc1ccccc1CNC(=O)c1ccccc1C(=O)NC(CC(C)C)C(=O)NCc1ccccc1OC (configuration not stated) 14%, CCCNC(=O)CCCCn1c(=S)[nH]c2c([nH]c3ccc(OC)cc32)c1=O 10.7%, COc1ccc2[nH]c3c(=O)n(CCCCCC(=O)NCCC(C)C)c(=S)[nH]c3c2c1 5.88%, CCCCNC(=O)CCCCn1c(=S)[nH]c2c([nH]c3ccc(OC)cc32)c1=O 9.54%, COc1ccc2[nH]c3c(=O)n(CCCCC(=O)NCCC(C)C)c(=S)[nH]c3c2c1 9.9%, CCc1nc2oc3ccccc3c(=O)c2c(=O)n1Cc1ccccc1 2.01%, Cn1ccnc1SCC(=O)c1cccc(Br)c1 23.2%, Cc1cc(C)c(NC(=O)COC(=O)CSc2ccc(Br)cc2C)c(C)c1 -2.91%, CC(=O)c1ccc(O)c(CO)c1 8.31%, O=C(O)c1ccc(O)c(O)c1 8.73%, O=C(CSc1nnc(Cn2c(=O)sc3ccccc32)n1-c1ccccc1)N1CCCCCC1 2.86%, COCCCNCCOCCOc1ccc(C)cc1[N+](=O)[O-] 0.35%, Cc1cccc(NC(=S)NNc2cccc(Cl)c2)c1 23.5%, CCOc1ccc(C(=O)c2ccc(OCC)c(N)c2)cc1N 3.54%, CCOc1ccc(S(=O)(=O)N(CC)CC)cc1N -1.97%, COc1ccc(C(=O)C2CCN(CC(=O)Nc3ccc(C)cc3)CC2)cc1 -0.7%, CN(C)c1ccc(NC(=O)CN2CCC(NC(=O)C3CCCCC3)CC2)cc1 28.2%, O=C(CN1CCN(C2CCCCC2)CC1)Nc1ccc(Br)cc1 3.84%, CC(=O)c1ccc(NC(=O)CN2CCC(C(=O)c3ccc(F)cc3)CC2)cc1 25.6%, O=C(CN1CCC(C(=O)c2ccc(F)cc2)CC1)Nc1ccc(F)cc1 3.44%, Cc1ccc(NC(=O)CN2CCC(C(=O)c3ccc(F)cc3)CC2)cc1 11.8%, COc1cccc(-c2ccc(NC(=O)C3CCCN(Cc4cnc(C)n4C)C3)cc2)c1 (configuration not stated) 12.9%, Nc1nc(-c2ccccc2)c(-c2ccc([N+](=O)[O-])cc2)s1 2.8%, Nc1nc(-c2ccccc2)c(-c2ccccc2)s1 22%, O=C(Nc1cccc(S(=O)(=O)N2CCCC2)c1)c1cccnc1 8.88%, CCn1c(C)nc2cc(C(=O)NNC(=S)NC(=O)c3ccccc3)ccc21 22.4%, COc1ccc(C(=O)Nc2ccc(NC(=O)C3CC3)cn2)cc1 10.7%, C=CCN1C(=O)S/C(=C/c2ccc(Sc3nc4ccccc4[nH]3)o2)C1=O 6.66%, N#C/C(=C/c1ccc(Sc2nc3ccccc3[nH]2)o1)c1cccc(Br)c1 -8.47%, CC(C)N1C(=O)S/C(=C/c2ccc(Sc3nc4ccccc4[nH]3)o2)C1=O 7.29%, N#C/C(=C/c1ccc(Sc2nc3ccccc3[nH]2)o1)c1cccc(F)c1 0.21%, N#C/C(=C\c1ccc(Sc2nc3ccccc3[nH]2)o1)c1ccccc1 13%, CCN1C(=O)S/C(=C/c2ccc(Sc3nc4ccccc4[nH]3)o2)C1=O 10.6%
